The values below come from PubChem BioAssay (EPA / NIEHS).

Test [1] is described as follows: APR_HepG2_NuclearSize_72hr: Apredica 72-hour HepG2 Assay for Nuclear Size (AID 2282925). As to conditions: high-content imaging, actives raise or lower the signal. In a few lines:
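HepG2 cells were exposed to compounds at ten concentrations from 0.39 to 200 uM (duplicate, 0.5% DMSO final) for 72 hr. After fixation in 3.7% formaldehyde, nuclei were stained with Hoechst 33342 (2 ug/mL) and imaged at 20x.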

Test [2] is described as follows: ATG_CRE_CIS: Attagene CIS-FACTORIAL HepG2 Assay for human cAMP Responsive Element (CRE) binding protein 3 (AID 2282926). Particulars: HepG2 CRE cis-reporter, Attagene multiplexed mRNA; actives raise or lower the signal. In a few lines:
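Transfected HepG2 were treated for 24 hours, then RNA was extracted and reporter cDNA amplified with sequence-specific primers. Labelled fragments were separated by capillary electrophoresis, and the CRE signal was fitted bidirectionally with DMSO as baseline.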

Test [3] deals with CCAAT/enhancer-binding protein beta (Homo sapiens) (UniProt P17676). The experiment in a line: ATG_C_EBP_CIS: Attagene CIS-FACTORIAL HepG2 Assay for human CCAAT/Enhancer Binding Protein (C/EBP) beta (AID 2282927). Particulars: HepG2 Attagene cis-factorial transcription factor reporter; actives raise or lower the signal. In a few lines:
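Following a 24 h incubation with test chemical, transfected HepG2 cells yielded RNA whose reporter transcripts were quantified by RT-PCR and fluorescent capillary electrophoresis, with DMSO serving as baseline for bidirectional fitting.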

Test [4] is described as follows: ATG_CMV_CIS: Attagene CIS-FACTORIAL HepG2 Assay for human CMV (Internal Marker) (AID 2282928).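 Note: endpoint acts as a background internal control marker rather than a target.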 As to conditions: HepG2 CMV promoter reporter, transcription factor profiling; actives raise or lower the signal. In a few lines:
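Cell system: HepG2, transiently transfected multiple reporter units under cis promoters. Exposure: 24 h. Detection: RT-PCR, FAM labeling, HpaI digestion, capillary electrophoresis. Analysis: bidirectional, DMSO baseline.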

The nature of test [5]: ATG_DR4_LXR_CIS: Attagene CIS-FACTORIAL HepG2 Assay for human Liver X Receptor (LXR), DR4 submotif (AID 2282929). Particulars: HepG2 Attagene DR4 cis-reporter, mRNA transcription; actives raise or lower the signal. Put shortly: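 HepG2, transient MRTU transfection, cis-element (DR4) promoter; 24 h compound exposure; total RNA → oligo(dT) RT → PCR → 6-FAM primer extension → HpaI cut → CE. Gain/loss vs DMSO, bidirectional fit.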

In test [6] the target is Aryl hydrocarbon receptor (Homo sapiens) (UniProt P35869). The experiment in a line: ATG_Ahr_CIS: Attagene CIS-FACTORIAL HepG2 Assay for human Aryl Hydrocarbon Receptor (Ahr) (AID 2282930). Particulars: HepG2 AhR cis-factorial reporter transcription; actives raise or lower the signal. In a few lines: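 Values derive from bidirectional fitting against DMSO negative control. Underlying signal: cis-element reporter mRNA in transiently transfected HepG2, harvested 24 h post-dose and measured by RT-PCR plus capillary electrophoresis.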
Sequence of Aryl hydrocarbon receptor (Homo sapiens) (P35869 whole entry, looked up): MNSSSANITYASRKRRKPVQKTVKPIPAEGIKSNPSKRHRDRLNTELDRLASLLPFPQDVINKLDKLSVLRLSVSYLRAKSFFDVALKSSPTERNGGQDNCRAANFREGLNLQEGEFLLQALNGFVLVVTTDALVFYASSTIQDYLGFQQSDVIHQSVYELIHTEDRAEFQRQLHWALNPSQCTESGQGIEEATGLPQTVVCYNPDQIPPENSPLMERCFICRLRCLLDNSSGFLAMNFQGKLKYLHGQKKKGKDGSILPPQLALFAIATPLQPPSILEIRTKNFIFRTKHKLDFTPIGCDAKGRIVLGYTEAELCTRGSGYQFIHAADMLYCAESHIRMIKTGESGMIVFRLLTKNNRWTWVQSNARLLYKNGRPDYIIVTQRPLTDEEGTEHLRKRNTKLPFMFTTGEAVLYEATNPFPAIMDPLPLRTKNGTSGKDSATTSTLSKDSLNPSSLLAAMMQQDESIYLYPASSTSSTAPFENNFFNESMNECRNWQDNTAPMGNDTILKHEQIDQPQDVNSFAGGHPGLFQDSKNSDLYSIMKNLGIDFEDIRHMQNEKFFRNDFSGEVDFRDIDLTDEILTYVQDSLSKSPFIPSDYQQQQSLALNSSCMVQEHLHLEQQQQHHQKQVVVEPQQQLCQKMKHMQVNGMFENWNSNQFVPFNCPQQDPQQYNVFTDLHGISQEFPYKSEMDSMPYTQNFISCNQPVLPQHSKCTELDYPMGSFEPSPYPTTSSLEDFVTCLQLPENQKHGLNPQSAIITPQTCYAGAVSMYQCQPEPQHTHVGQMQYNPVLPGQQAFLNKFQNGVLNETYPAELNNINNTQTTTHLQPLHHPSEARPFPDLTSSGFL

Test [7] can be described thus: ATG_AP_1_CIS: Attagene CIS-FACTORIAL HepG2 Assay for human Activator Protein 1 (AP-1) (AID 2282931). Particulars: HepG2 Attagene cis-factorial AP-1 reporter mRNA; actives raise or lower the signal. In a few lines:
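Transient MRTU transfection of HepG2 → 24 h chemical treatment → RNA isolation, RT-PCR, 6-FAM labelling, HpaI digest → capillary electrophoresis. Fit: bidirectional, DMSO negative control.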

A short description of test [8]: ATG_AP_2_CIS: Attagene CIS-FACTORIAL HepG2 Assay for human Activator Protein 2 (AP-2) (AID 2282932). Particulars: HepG2 AP-2 cis-reporter, Attagene transcription factor profiling; actives raise or lower the signal. In a few lines: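 HepG2 cells were transiently transfected with multiple cis-promoter reporter transcription units and dosed for 24 h. Reporter mRNA was measured by RT-PCR with capillary electrophoresis fluorescence; bidirectional fits relative to DMSO baseline.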

Test [9] is described as follows: ATG_BRE_CIS: Attagene CIS-FACTORIAL HepG2 Assay for human Bone Morphogenetic Protein (BMP) Response Element (BRE) (AID 2282933). Particulars: HepG2 BMP response element reporter, Attagene transcription factor profiling; actives raise or lower the signal. Put shortly: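 After a 24 h chemical treatment, transiently transfected HepG2 cells were lysed for RNA; reporter transcripts were quantified by fluorescent RT-PCR and capillary electrophoresis, normalised to DMSO.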

Test [10] has as its target Retinoic acid receptor alpha (Homo sapiens) (UniProt P10276). The experiment in a line: ATG_DR5_RAR_CIS: Attagene CIS-FACTORIAL HepG2 Assay for human Retinoic Acid Receptor Alpha (RARE), DR5 submotif (AID 2282934).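 For AC50: reporter responds to endogenous RAR alpha beta and gamma in HepG2 not RARA alone.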 Particulars: HepG2 Attagene cis-factorial RARE DR5 reporter, mRNA; actives raise or lower the signal. Put shortly:
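Endpoint fitted in both directions relative to DMSO as negative control. It reflects DR5 cis-element reporter mRNA induction in transiently transfected HepG2 cells, measured 24 h after dosing through RT-PCR and fluorescent capillary electrophoresis.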

Test [11] has as its target Transcription factor E2F1 (Homo sapiens) (UniProt Q01094). The test can be described thus: ATG_E2F_CIS: Attagene CIS-FACTORIAL HepG2 Assay for human E2F Transcription Factor 1 (AID 2282935). Particulars: HepG2 Attagene cis-reporter, E2F reporter RNA transcripts; actives raise or lower the signal. In a few lines:
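HepG2 cells transiently transfected with multiplexed cis-element reporter units, dosed for 24 h. Reporter mRNA measured by RT-PCR, 6-FAM primer-extension labeling, HpaI digestion and capillary electrophoresis; bidirectional fit versus DMSO baseline.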

A short description of test [12]: ATG_E_Box_CIS: Attagene CIS-FACTORIAL HepG2 Assay for human Enhancer Box (E-box) (AID 2282936). Particulars: HepG2 E-box cis-reporter transcription, actives raise or lower the signal. In a few lines: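 HepG2 cells transiently transfected with multiplexed cis-element reporter units sensing endogenous transcription factor activity; 24 h compound exposure. Reporter mRNA measured by RT-PCR, 6-FAM primer extension, HpaI digestion and capillary electrophoresis; bidirectional fit versus DMSO.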

Test [13] in a line: ATG_M_61_CIS: Attagene CIS-FACTORIAL HepG2 Assay for M61 Transcription Factor (Internal Marker) (AID 2282937). As to conditions: HepG2 Attagene CIS-FACTORIAL M61 internal marker reporter; actives raise or lower the signal. In a few lines: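 Human liver HepG2, transient MRTU transfection (cis promoter elements), 24 h compound. Total RNA → oligo(dT) RT → PCR → FAM label → HpaI → CE. Internal background marker; bidirectional fitting, DMSO = baseline.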

Test [14] in a line: ATG_EGR_CIS: Attagene CIS-FACTORIAL HepG2 Assay for human Early Growth Response 1 (EGR1) (AID 2282938). Particulars: HepG2 Attagene CIS-FACTORIAL EGR reporter mRNA; actives raise or lower the signal. Put shortly:
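Transient transfection of human HepG2 with multiple cis-regulated reporter units, chemical exposure 24 h, total RNA isolated. Reverse transcription, PCR, fluorescent labelling and capillary electrophoresis quantify reporter transcripts; activity fitted bidirectionally against DMSO.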

Test [15] in a line: ATG_ERE_CIS: Attagene CIS-FACTORIAL HepG2 Assay for Estrogen Response Element (ERE) (AID 2282940). Particulars: HepG2 ERE cis-reporter, Attagene RNA transcript; actives raise or lower the signal. Put shortly:
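Measuring endogenous transcription factor output, the assay doses transfected HepG2 cells for 24 hours and quantifies reporter transcripts by fluorescent RT-PCR and capillary electrophoresis, with DMSO as baseline.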

The target in test [16] is Hepatocyte nuclear factor 3-beta (Homo sapiens) (UniProt Q9Y261). The experiment in a line: ATG_FoxA2_CIS: Attagene CIS-FACTORIAL HepG2 Assay for human Forkhead box A2 (FOXA2) (AID 2282942). As to conditions: HepG2 cis-reporter transcription factor activity, 24 h; actives raise or lower the signal. In a few lines:
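Transient MRTU transfection of HepG2 liver cells; 24 h treatment; total RNA → oligo(dT) RT → PCR → FAM primer extension → HpaI cut → CE. Bidirectional fit vs DMSO.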

Test [17] in a line: ATG_FoxO_CIS: Attagene CIS-FACTORIAL HepG2 Assay for human Forkhead box O (FoxO) (AID 2282943). Particulars: HepG2 Attagene cis-reporter, FoxO element, mRNA; actives raise or lower the signal. Put shortly:
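Values reflect reporter mRNA induction or loss in HepG2 cells 24 h post-dosing, fitted bidirectionally with DMSO as negative control and baseline. Detection used RT-PCR and fluorescence capillary electrophoresis.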

A short description of test [18]: ATG_GATA_CIS: Attagene CIS-FACTORIAL HepG2 Assay for human GATA Binding Protein (AID 2282944). As to conditions: HepG2 GATA cis-element reporter, Attagene multiplex mRNA; actives raise or lower the signal. Put shortly:
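Measures endogenous transcription factor-driven reporter mRNA in HepG2 cells transiently carrying cis-regulated constructs. 24 h dosing; RNA via oligo(dT) reverse transcription, PCR, HpaI digestion, capillary electrophoresis; fitted relative to DMSO.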

Test [19] can be described thus: ATG_Ets_CIS: Attagene CIS-FACTORIAL HepG2 Assay for human Erythroblast Transformation Specific (ETS) (AID 2282941). As to conditions: HepG2 ETS cis-reporter transcription, actives raise or lower the signal. In a few lines:
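After transient cis-reporter transfection, HepG2 cells receive test chemical for 24 h. Reporter mRNA levels, measured by RT-PCR and capillary electrophoresis fluorescence, are analysed bidirectionally relative to the DMSO baseline.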

Molecules are shown by their SMILES. Several values for one entry are separate records, joined by “and”; a condition that tells them apart may be missing. Equal values may be shown once. Where a structure was tested more than once in an assay, its records may differ in their call. Activity calls are given as the source filed them. Rule for the calls: active = hit-call score of the fitted dose curve at least 0.9, where 1 is the maximum; inactive = score below 0.9.

Sequence of Retinoic acid receptor alpha (Homo sapiens) (P10276 whole entry, looked up): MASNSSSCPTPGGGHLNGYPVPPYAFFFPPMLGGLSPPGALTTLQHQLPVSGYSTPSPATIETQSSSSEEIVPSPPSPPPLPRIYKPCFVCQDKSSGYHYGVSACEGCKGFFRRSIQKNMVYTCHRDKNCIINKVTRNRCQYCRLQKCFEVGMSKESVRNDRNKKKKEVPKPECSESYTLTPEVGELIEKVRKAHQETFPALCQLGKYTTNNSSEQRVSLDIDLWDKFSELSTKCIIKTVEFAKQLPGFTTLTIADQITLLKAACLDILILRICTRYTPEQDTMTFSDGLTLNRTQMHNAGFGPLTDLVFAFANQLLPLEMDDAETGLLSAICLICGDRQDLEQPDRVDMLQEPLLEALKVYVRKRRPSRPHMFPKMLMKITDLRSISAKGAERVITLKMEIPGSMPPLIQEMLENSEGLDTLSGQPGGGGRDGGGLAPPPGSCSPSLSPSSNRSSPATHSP
Sequence of CCAAT/enhancer-binding protein beta (Homo sapiens) (P17676 whole entry, looked up): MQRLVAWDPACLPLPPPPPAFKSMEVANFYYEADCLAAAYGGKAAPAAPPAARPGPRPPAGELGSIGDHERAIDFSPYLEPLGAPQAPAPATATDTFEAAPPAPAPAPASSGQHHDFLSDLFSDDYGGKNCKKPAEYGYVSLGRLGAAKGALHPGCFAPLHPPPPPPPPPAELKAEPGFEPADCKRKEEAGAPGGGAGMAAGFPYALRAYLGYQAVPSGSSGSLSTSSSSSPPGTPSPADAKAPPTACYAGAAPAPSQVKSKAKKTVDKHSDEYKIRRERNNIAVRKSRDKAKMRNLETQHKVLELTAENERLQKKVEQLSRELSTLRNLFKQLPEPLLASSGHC
Sequence of Transcription factor E2F1 (Homo sapiens) (Q01094 whole entry, looked up): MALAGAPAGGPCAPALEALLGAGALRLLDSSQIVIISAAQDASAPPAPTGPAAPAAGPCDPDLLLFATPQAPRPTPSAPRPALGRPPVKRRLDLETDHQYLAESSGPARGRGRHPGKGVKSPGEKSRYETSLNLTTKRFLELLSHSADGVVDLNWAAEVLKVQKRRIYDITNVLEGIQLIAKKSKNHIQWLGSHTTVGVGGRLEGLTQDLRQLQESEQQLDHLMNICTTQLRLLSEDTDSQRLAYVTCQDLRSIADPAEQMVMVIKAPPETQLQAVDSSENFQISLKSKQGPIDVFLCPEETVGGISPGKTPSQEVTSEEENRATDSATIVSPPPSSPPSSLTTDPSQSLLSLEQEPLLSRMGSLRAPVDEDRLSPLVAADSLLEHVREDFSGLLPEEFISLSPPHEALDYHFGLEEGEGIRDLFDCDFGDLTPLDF
Sequence of Hepatocyte nuclear factor 3-beta (Homo sapiens) (Q9Y261 whole entry, looked up): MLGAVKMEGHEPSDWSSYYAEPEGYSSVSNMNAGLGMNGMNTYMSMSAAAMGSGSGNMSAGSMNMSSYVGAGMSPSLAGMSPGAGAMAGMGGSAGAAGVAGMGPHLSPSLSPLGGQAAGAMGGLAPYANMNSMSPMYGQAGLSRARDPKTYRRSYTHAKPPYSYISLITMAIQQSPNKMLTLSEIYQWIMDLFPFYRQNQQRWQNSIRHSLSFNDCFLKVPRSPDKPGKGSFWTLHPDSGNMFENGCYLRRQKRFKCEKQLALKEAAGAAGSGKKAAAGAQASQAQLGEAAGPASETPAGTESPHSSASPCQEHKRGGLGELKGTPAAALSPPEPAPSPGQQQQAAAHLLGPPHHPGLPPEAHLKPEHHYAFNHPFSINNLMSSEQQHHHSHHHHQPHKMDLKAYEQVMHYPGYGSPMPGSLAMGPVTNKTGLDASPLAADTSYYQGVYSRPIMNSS

`CCC(=C(c1ccc(O)cc1)c1ccc(OCCN(C)C)cc1)c1ccccc1`: the molecule was called inactive in test [1], in [2], in test [3], in [4], in test [5] and in test [6]. The call in [7], in [8], in [9], in [10], in test [11] and in test [12] was inactive. In addition, the outcome in test [13], in test [14], in [15], in [16], in test [17] and in test [18] was inactive. For the same molecule, the AC50 in test [4] was 5.22 µM (active) and 7.1 µM (active); in test [5] it was 9.72 µM (active) and 2.37 µM (active); in [9], 10.5 µM (active); in [10], 11.1 µM (active); in [11] it was 10.8 µM (active); in test [12], 9.17 µM (active) and 7.1 µM (active) and 3.43 µM (active). Further, the AC50 was 11.7 µM (active) in test [13]; 9.87 µM (active) and 10.8 µM (active) in test [14]; 10.5 µM (active) in test [18].

Consider `CCOC(=O)CC(O)(CC(=O)OCC)C(=O)OCC`, for which the result in [1], in test [2], in [3], in [4], in test [5] and in [6] was inactive. Further, the call in test [7], in test [9], in test [10], in test [11], in test [12] and in test [13] was inactive. The call in test [14], in [15], in [16], in test [17] and in [18] was inactive.

For the molecule `CCCCC[C@H](O)CC(=O)CCc1ccc(O)c(OC)c1`, the molecule was called inactive in test [1], in test [2], in test [3], in [4], in test [5] and in test [6]. Moreover, the molecule was classed as inactive in [7], in test [9], in test [10], in [11], in [12] and in [13]. Further, the molecule was called inactive in test [14], in test [15], in test [16], in test [17] and in test [18].

Take `CC(C)CCCCCCOC(=O)CCCCC(=O)OCCCCCCC(C)C`: the molecule was called inactive in [1], in test [2], in test [3], in test [4], in test [5] and in [7]. The molecule was called inactive in test [9], in test [10], in [11], in test [12], in test [13] and in test [14]. Further, the call in [15], in test [16], in [17] and in test [18] was inactive. Further, the AC50 in test [6] was 60.3 µM (active).

Regarding `O=C(OCCOCCOC(=O)c1ccccc1)c1ccccc1`, the result in test [1], in test [2], in test [3], in test [4], in [5] and in test [7] was inactive. Moreover, the call in test [9], in [10], in test [11], in test [12], in [13] and in test [14] was inactive. Also, the call in test [15], in test [19], in test [16], in [17] and in test [18] was inactive. Besides, the AC50 in test [6] was 71.3 µM (active).

For the molecule `OC1CCC(C2CCCCC2)CC1` (stereo not given), the call in [1], in [2], in [3], in [6], in test [7] and in test [9] was inactive. For the same molecule, the molecule was called inactive in [10], in test [11], in test [12], in [13], in test [14] and in test [19]. The call in [16], in test [17] and in [18] was inactive. Also, the AC50 in test [5] is 158 µM (active) [middle of 4 runs]; in [6] it was 1.32 µM (active) and 47 µM (active); in [7] it was 162 µM (active) and 149 µM (active); in [15], 27 µM (active) and 27.4 µM (active) and 27.5 µM (active).

In general, AC50 refers to the midpoint of the concentration-response curve, whichever way the signal moves.
